Bioassay records deposited in PubChem BioAssay by several laboratories.
A selection: hits, their analogues and other compounds. The true share with any hit is near 27%.
Cav3 T inh – human Cav3.2 channel inhibition, primary screen | O95180 | Cav3.2-expressing cells, Fluo-4 calcium fluorescence FDSS; stronger effect = lower value | B-score at 10 µM | actives 4% (n = 100,000);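 active = single-dose well whose peak fluorescence ratio is a statistical outlier from its plate by either plate-standardised score or position-corrected B-score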
CYP2C19 activ – cytochrome P450 2C19 (human) activation | P33261 | recombinant CYP2C19, luciferin-H EGE luminescence; stronger effect = higher value; 0 = fully inhibited enzyme, 1 = untreated enzyme | activation factor at 5 µM | 96,000 tested, under 10 active | AID 1025;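 active = activation factor of at least 2 at 5 µM in the primary screen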;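 note: 0 = wells with 2.5 mM tranylcypromine and 1 = vehicle-only wells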
Target sequence (P33261 whole entry, looked up): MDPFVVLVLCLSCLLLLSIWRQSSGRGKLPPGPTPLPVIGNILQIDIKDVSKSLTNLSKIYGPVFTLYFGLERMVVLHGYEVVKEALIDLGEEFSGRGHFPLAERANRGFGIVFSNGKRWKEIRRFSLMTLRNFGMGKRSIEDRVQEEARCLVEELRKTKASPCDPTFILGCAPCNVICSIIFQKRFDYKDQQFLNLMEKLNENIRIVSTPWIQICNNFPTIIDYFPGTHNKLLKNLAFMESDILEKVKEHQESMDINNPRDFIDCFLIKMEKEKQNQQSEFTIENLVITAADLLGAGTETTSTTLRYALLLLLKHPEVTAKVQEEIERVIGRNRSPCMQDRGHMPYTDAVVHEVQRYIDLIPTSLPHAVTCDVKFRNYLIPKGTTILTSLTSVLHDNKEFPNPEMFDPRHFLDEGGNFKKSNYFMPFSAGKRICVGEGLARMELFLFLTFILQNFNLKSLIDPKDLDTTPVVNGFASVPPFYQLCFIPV
CYP2C9 inhib – blocks human cytochrome P450 2C9; P11712; CYP2C9 Supersomes, luciferin-H conversion, luminescence; inhibition, % at 5 µM; actives 20% (n = 96,000); AID 777;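 active = blocking of liver enzyme CYP2C9 beyond about 50% at 5 µM, limit read from the data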
CYP2C19 inh – blocks human cytochrome P450 2C19 | P33261 | CYP2C19 Supersomes, luciferin-H EGE luminescence, 30 min | inhibition, % at 5 µM | actives 21% (n = 96,000);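 active = CYP2C19 inhibition above a set limit at 5 µM in the primary screen, cut at about 50% in these data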;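 note: plate controls were negative control wells for no effect and 2.5 mM tranylcypromine positive control for full effect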
CYP2C9 activ – increases human cytochrome P450 2C9 activity | recombinant CYP2C9, luciferin-H conversion, luminescence; stronger effect = higher value; factor 1 = untreated enzyme, 0 = blocked | AID 1024 | P11712 | activation factor at 5 µM | actives 1.4% (n = 96,000);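 active = activation factor of 2 or more for CYP2C9 at a 5 µM dose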;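 note: 0 = sulfaphenazole-blocked wells and 1 = vehicle-only wells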
Active calls of the source: *; / = not tested or not shown.

SMILES	Cav3 T inh	CYP2C19 activ	CYP2C9 inhib	CYP2C19 inh	CYP2C9 activ
O=C(NCc1ccc2c(c1)OCO2)C1CCN(c2ncccn2)CC1	0.37	0.9	41	8	0.6
CC1=C(C(=O)Nc2ccccc2Cl)C(c2ccc(N(C)C)cc2)NC(=O)N1 (stereo unspecified)	0.53	1	-14	-2	1.1
O=C(c1ccccc1)N1CCN(c2ccccc2F)CC1	-0.71	0.1	66*	93*	0.3
O=C1CC(N2CCN(c3ccc(C(=O)c4ccc(F)cc4)cc3)CC2)C(=O)N1 (stereo unspecified)	0.16	1	7	3	0.9
CCC1=C(OC(=O)N(CC)CC)N2C(=O)OC(=NCCc3c[nH]c4ccccc34)[C@]2(C)[C@H]2C1=CC[C@H]1C(=O)N(CC(=O)OC)C(=O)[C@H]12	0.68	/	/	/	/
COc1ccc(-c2nnc(SCc3cc(C)cc(C)c3)o2)cc1	/	0.7	-33	30	1.3
CN(C)c1c([N+](=O)[O-])cc2[nH]c(=O)[nH]c2c1[N+](=O)[O-]	0.7	1.2	20	-17	0.8
c1ccc(-c2cc(N3CCCCCC3)n[nH]2)cc1	-2.8	0.8	24	22	0.8
O=c1[nH][nH]cc1C=Nc1ccccc1O	1.8	1	10	5	0.9
COc1ccc(CCn2nnnc2C(CC(C)C)N2CCC(C(N)=O)CC2)cc1OC (stereo unspecified)	0.2	1.1	-4	-6	1
CCOC(=O)N1CCN(c2ccccc2O)CC1	0.028	0.6	27	36	0.7
c1cnc2c(SCc3ccc(-c4nnco4)cc3)cccc2c1	-0.42	0.1	62*	86*	0.4
COc1ccc(OC)c(/C=N/NC(=O)c2csc3ccccc23)c1	/	1	-4	-3	1
Cc1cccc(OCc2nnc(SCC(=O)Nc3cc(C)on3)n2C)c1	0.098	0.9	11	10	0.9
COCCn1c(SCC(=O)N2CCCc3ccccc32)nc2cccnc21	0.97	0.5	-1	46	1
Cc1ccc(S(=O)(=O)N2CCC(=O)N(CCOCc3ccc(F)cc3)CC2)cc1	1	/	/	/	/
CCC(=O)Nc1ccc(N2CCC(C)CC2)cc1	-0.1	/	/	/	/
COc1cc(C)nc(N(Cc2ccccc2)S(=O)(=O)c2ccccc2)n1	-3.1	0.2	74*	83*	0.3
Cc1cc(C2=CC(C)(c3cc(C)oc3C)Nc3nc(C(F)(F)F)nn32)c(C)o1 (stereo unspecified)	-3.5	0.6	87*	41	0.1
Cc1ccc(S(=O)(=O)N(CCC#N)CCN2CCCC2)cc1	1.1	0.9	8	13	0.9
CCOC(=O)c1ccc(CSc2nnc(N)s2)cc1	-0.47	0.3	65*	70*	0.3
COc1ccc(/C=N/OCc2nc3c4c(ncn3n2)Oc2ccc3ccccc3c2C4c2ccccc2)cc1 (stereo unspecified)	-3.3	0.3	15	69*	0.8
CCOc1ccccc1N1CCN(C(=O)c2cc[n+]([O-])cc2)CC1	-0.056	0.2	-6	80*	1.1
N#Cc1ccc(NC(=O)CCc2ccc(S(=O)(=O)N3CCOCC3)cc2)cc1	0.43	0.8	70*	15	0.3
O=C(C1CCN(S(=O)(=O)c2cccs2)CC1)N1CCN(c2ccccc2)CC1	0.67	1.1	3	-6	1
SMILES	Cav3 T inh	CYP2C19 activ	CYP2C9 inhib	CYP2C19 inh	CYP2C9 activ
CSc1nc(C)c2c(n1)N(c1ccc(C(C)C)cc1)CC2	/	1	6	-5	0.9
O=c1c2ccccc2c(-c2ccccc2)nn1Cc1ccc(Cl)cc1	0.66	0.3	58*	66*	0.4
Cc1ccc2nc(SCC(=O)Nc3ccc4sc(C)nc4c3)c(C#N)cc2c1	0.11	0.9	10	10	0.9
O=P(O)(CCc1ccncc1)CN1CCCCC1	-0.0038	1.1	-15	-14	1.1
CC1CCCCN1c1ncnc2ccccc12 (stereo unspecified)	0.71	0.9	5	12	0.9
Cc1ccccc1-c1nn2c(-c3ccccc3)nnc2s1	-1.3	0.1	56*	87*	0.4
CCC1CCCCN1C(=O)CSc1nnc(-c2c[nH]c3ccccc23)o1 (stereo unspecified)	-0.11	0.1	-62	91*	1.6
C#Cc1ccc([C@H]2C=C(C(=O)NCc3nc4ccccc4[nH]3)O[C@@H](OCc3ccc(CO)cc3)C2)cc1	-1.6	/	/	/	/
COc1ccc(S(=O)(=O)Cc2ccc(C(=O)N3CCN(Cc4ccccc4)CC3)o2)cc1	-0.51	0.7	87*	32	0.1
Cc1cc(C)n2nc(NCc3cccc(Br)c3)nc2n1	0.041	0.4	25	64*	0.7
CCOC(=O)C(Cc1ccccc1)NC(=O)CCc1c(C)nc2nc(C)nn2c1C (stereo unspecified)	1.3	1	-11	-1	1.1
CC(C(=O)O)n1c(C(F)(F)F)nc2ccccc21 (stereo unspecified)	0.4	1.1	-15	-12	1.1
COc1cccc(/C=N/n2cnnc2)c1OCc1ccccc1	-1	0.6	44	41	0.6
CC(NC(=O)c1cc2ccccc2o1)C(=O)O (stereo unspecified)	0.098	/	/	/	/
Cc1ccc(S(=O)(=O)c2c(C)nn(C(C)(C)C)c2OC(=O)c2ccc(Br)o2)cc1	/	0.3	95*	70*	0
CCCOc1ccc(C2C(=O)N(C3CCCCCC3)CC(=O)N2Cc2ccco2)cc1OC (stereo unspecified)	-0.52	1	27	4	0.7
CC(NC(=O)Cn1c(=O)oc2cc(S(=O)(=O)N3CCCC3)ccc21)c1ccccc1 (stereo unspecified)	1.4	0.9	90*	5	0.1
CCOC(=O)c1c(N)c(C#N)c2n1CCCCC2	1	0.1	34	95*	0.7
O=C1CC(c2ccco2)CC2=C1C(c1ccccc1)n1nc(C(F)(F)F)nc1N2 (stereo unspecified)	/	0.7	62*	30	0.4
CC(C)NS(=O)(=O)c1ccc(CCC(=O)NCc2ccco2)cc1	-0.098	0.7	20	30	0.8
C=CC1CN(C(=O)OCC(Cl)(Cl)Cl)C2CC3c4ccc(OC)cc4NC3C3CC1C2CO3 (stereo unspecified)	-0.64	/	/	/	/
c1ccc(N2CCN(c3cnc4ccccc4n3)CC2)cc1	-3.3	0.5	5	51*	1
Cc1ccc(Cn2c(=N)n(CC(O)COc3ccccc3)c3ccccc32)cc1 (stereo unspecified)	-2.5	0.5	14	53*	0.9
O=C(NCc1ccc(F)cc1)C(=O)NCC1OCCN1S(=O)(=O)c1cccs1 (stereo unspecified)	-1.2	/	/	/	/
COc1ccc(C2NC(=O)CS2)cc1 (stereo unspecified)	-0.59	/	/	/	/
C=CCn1c(SCC(=O)Nc2cccc(C)c2)nnc1-c1cnccn1	-0.032	0	53*	96*	0.5
CS(=O)(=O)N(Cc1ccccc1)c1ccccc1C(=O)N1CCN(c2ccccc2)CC1	-0.95	0.1	72*	94*	0.3
CC(=O)N1CCc2cc(S(=O)(=O)CCC(=O)NCc3cccs3)ccc21	0.56	0.9	-13	11	1.1
COc1ccc(C(=O)Nc2nc(-c3ccc([N+](=O)[O-])cc3)c(-c3ccccc3)s2)cc1	0.44	/	/	/	/
Cc1ccc2nsnc2c1S(=O)(=O)Nc1cccc2nsnc12	-0.2	0.8	90*	23	0.1
